PLK1 PBD block – PLK1 (human) polo-box domain binding inhibition. actives 2.8% (n = 360,000). Plk1 PBD binding of FITC phosphopeptide, fluorescence polarization. AID 720504. P53350. Potency, µM, for inactives: max response, negative = inhibition, actives largely listed as inhibitors; further: potency means the concentration at half of the fitted maximal effect; series mostly up to about 57 µM; on the % scale 0 is the no-effect control and ±100 the full control effect; nearly all actives have a fitted effect of over 65% in size
Target sequence (P53350 whole entry, looked up, the tested form may be a part): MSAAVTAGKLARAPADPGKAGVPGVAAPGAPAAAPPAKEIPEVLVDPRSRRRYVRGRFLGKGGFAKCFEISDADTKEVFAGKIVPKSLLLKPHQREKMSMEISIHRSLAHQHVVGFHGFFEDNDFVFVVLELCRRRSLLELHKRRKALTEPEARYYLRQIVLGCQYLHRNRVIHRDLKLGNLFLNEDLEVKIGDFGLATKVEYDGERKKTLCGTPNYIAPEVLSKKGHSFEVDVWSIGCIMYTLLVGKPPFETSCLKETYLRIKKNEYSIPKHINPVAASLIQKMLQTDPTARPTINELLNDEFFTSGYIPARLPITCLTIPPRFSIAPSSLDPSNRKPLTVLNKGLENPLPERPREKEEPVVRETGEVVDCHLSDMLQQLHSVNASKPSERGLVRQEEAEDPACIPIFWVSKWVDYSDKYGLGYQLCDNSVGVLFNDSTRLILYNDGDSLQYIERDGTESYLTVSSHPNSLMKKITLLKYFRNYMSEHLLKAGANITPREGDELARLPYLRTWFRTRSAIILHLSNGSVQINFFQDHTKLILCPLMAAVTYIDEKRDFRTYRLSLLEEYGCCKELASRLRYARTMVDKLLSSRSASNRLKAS
BAZ2B inh – blocks human BAZ2B; Potency, µM (series often up to 114 µM), for the others: at the highest dose activity change, negative = inhibition, hits mostly inhibitors; actives 4.4% (n = 360,000); AID 504333; AlphaScreen BAZ2B-H3K14Ac peptide displacement; further: potency means the concentration at half of the fitted maximal effect; on the % scale 0 is the no-effect control and ±100 the full control effect; nearly all actives have a fitted effect of over 60% in size
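Protein-peptide AlphaScreen: BAZ2B 50 nM, b-H3K14Ac 50 nM, 1x PBS pH 7.4 + 0.01% Tween-20. Preincubation 30 min RT; cpd 30 min RT (top 110 uM); beads 20 min RT, light-protected.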
HP1b binding inh – inhibitors of HP1-beta chromodomain binding to methylated histone tails. AlphaScreen HP1-beta / biotin-H3K9me3 peptide binding. Potency, µM (titrated, usually from 114 µM), for inactives: at the top dose activity change, negative = inhibition, usual class: inhibitors. actives 0.56% (n = 390,000). AID 540317; further: potency means the concentration at half of the fitted maximal effect; nearly all actives have a fitted effect of over 70% in size
Target sequence (P83916 whole entry, looked up): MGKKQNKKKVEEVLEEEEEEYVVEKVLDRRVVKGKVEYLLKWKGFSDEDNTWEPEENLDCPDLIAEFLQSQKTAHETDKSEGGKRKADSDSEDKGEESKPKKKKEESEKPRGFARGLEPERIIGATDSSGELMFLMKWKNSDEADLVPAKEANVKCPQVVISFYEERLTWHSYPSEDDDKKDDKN
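Compound inhibition of the preformed complex between 50 nM HP1-beta and 50 nM biotinylated H3K9me3 peptide was read by AlphaScreen. Buffer was PBS pH 7.4 with 0.01% Tween-20. Incubations ran 30 min at room temperature, with 10 ug/mL donor/acceptor beads.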
GCN5L2 inh – GCN5L2 (KAT2A) acetyltransferase inhibition; Potency, µM (doses to about 58.9 µM), for inactives: at the highest dose activity change, negative = inhibition, actives largely listed as inhibitors; GCN5L2 HAT assay, ThioGlo1 CoA-SH fluorescence; actives 0.21% (n = 390,000); Q92830; further: potency means the concentration at half of the fitted maximal effect; on the % scale 0 is the no-effect control and ±100 the full control effect
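qHTS, 1536-well. 20nM enzyme, pH 7.5 HEPES/EDTA/Tween-20 buffer; 15 min compound preinc., RT. Start: 75uM H3(1-25), 70uM AcCoA, 50uM ThioGlo1. Read Ex340/Em540 at t=0 (autofluorescence flag) and t=20 min.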
JMJD2A Tudor inh – blocks the human JMJD2A Tudor domain; actives 4.4% (n = 390,000); O75164; AlphaScreen JMJD2A-Tudor / H3K4me3 peptide binding; Potency, µM (top dose mostly 114 µM), for inactives: top-dose activity change, negative = inhibition, most hits filed as inhibitors; AID 504339; further: potency means the concentration at half of the fitted maximal effect; on the % scale 0 is the no-effect control and ±100 the full control effect; nearly all actives have a fitted effect of over 50% in size
PI5P4Ka inh – PI5P4K alpha (human) kinase inhibition; P48426; PI5P4Kalpha enzyme, ADP-Glo luminescence, 60 min; stronger effect = lower value; max response, %; actives 1.2% (n = 330,000); active means max response of -50% or lower; inconclusive means between -30% and -50%; inactive means -30% or higher; further: value at the top dose of about 77 µM; on the % scale 0 is the no-effect control and ±100 the full control effect
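Controls without substrate or without enzyme flank wells where PI5P4Kalpha converts substrate using 5 microM ATP (final). Incubation lasts 60 minutes at room temperature; ADP formed is read by ADP-Glo luminescence.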
An asterisk follows results filed as active; ? = inconclusive; . = no result shown; [ ] = remark or other dose. Hits are enriched below; roughly 7% of the tested compounds scored in any of these assays. Unless noted, the call rests on the fitted dose curve; in most records, active means well fitted curve in the direction sought with a large enough effect; inconclusive means small, poorly fitted or top-dose-only effect, or another doubt; inactive means no such curve, though single readings can be large; an effect the other way counts as inactive or inconclusive.

SMILES	PLK1 PBD block	BAZ2B inh	HP1b binding inh	GCN5L2 inh	JMJD2A Tudor inh	PI5P4Ka inh
COCc1c(C(=O)OCC(=O)c2ccc[nH]2)oc2ccccc12	-14.3%	.	10.1%	-10.4%	-24.8%	-4.4
COc1cc(C2C(C(C)=O)=C(O)C(=O)N2c2ccc(Br)cn2)ccc1O (stereo unspecified)	-10.9%	?	-0.9%	-4.3%	89.1µM*	-3.0
Cc1ccccc1Nc1cc(C(=O)NC2CCCC2)c2ccccc2n1	.	.	13.7%	-3.3%	-15.7%	.
Cc1cccc(/C=N/NC(=O)c2ccc3c(c2)OCCO3)c1O	.	20µM*	.	-6.9%	.	.
O=c1cc(N2CCNCC2)nc2sc(-c3ccncc3)nn12	.	.	.	.	-32.0%	.
CC(C)(C)OC(=O)[C@H]1[C@H](c2ccc([N+](=O)[O-])cc2)C2(C(=O)c3ccccc3C2=O)C2c3ccccc3C=NN21 (stereo partly specified)	-9.0%	39.8µM*	-31.8%	-8.2%	?	-7.1
COC(=O)C1=C(C)N(CCCC(=O)O)C(=O)NC1c1ccc(Cl)cc1 (stereo unspecified)	-0.7%	.	60.1%	.	-14.5%	-76.9*
COC(=O)CN1C(=O)S/C(=C/c2ccc(N3CCCCC3)o2)C1=O	85.6%	44.7µM*	?	-13.7%	35.5µM*	.
O=C(N/N=C1/CCS(=O)(=O)c2ccc(F)cc21)c1ccccn1	6.4%	20µM*	40.6%	-4.3%	12.6µM*	-1.1
CCc1ccc(NC(=O)CN2C(=O)C(c3ccc(Cl)cc3)=NC23CCCCC3)cc1	.	-12.3%	41.7%	-19.9%	-1.3%	.
CCn1nc(C)c(Br)c1C(=O)Sc1ccccc1Cl	13.4µM*	25.6%	127.8%	-3.0%	77.6%	24.1
CN(c1ccccc1)S(=O)(=O)c1ccc(NC(=O)c2nc(S(C)(=O)=O)ncc2Cl)cc1	16.8µM*	-26.3%	2.1%	-3.5%	?	3.3
Cc1cc(C(=O)C(=O)Nc2nnc(C(C)C)s2)c(C)n1-c1ccccc1	.	3.1%	9.6%	-2.7%	-23.5%	.
OC(CNCC(c1ccco1)N1CCCCC1)c1ccccc1 (stereo unspecified)	-1.3%	50.1µM*	-55.6%	-2.9%	1.12µM*	.
Cc1ccc(OCC(=O)OCc2cc(=O)n3nc(C4CCCCC4)sc3n2)cc1	.	-15.2%	4.6%	1.4%	-13.3%	.
CCOC(=O)c1[nH]c(C)c(CCC(=O)N2CCN(c3cccc(OC)c3)CC2)c1C	.	-14.2%	17.6%[57 µM]	-19.1%	-18.2%	.
CCc1c(C)nc(SCC(=O)N2CCN(c3ccccc3)CC2)[nH]c1=O	-21.1%	-10.8%	27.2%	-3.3%	-20.8%	-1.0
CC1(C)CC(N2CCCC2)=CC(=[N+]2CCCCCC2)C1	29.9µM*	?	3.9%	-27.0%	?	-10.8
Cc1ccc2nc(Cl)c3cc(C(=O)N4CCCC(C)C4)sc3c2c1 (stereo unspecified)	.	1.7%	60.3%	1.6%	19.9%	.
CCOC(=O)C1=C(O)C(=O)N(c2ccc(S(N)(=O)=O)cc2)C1c1ccc([N+](=O)[O-])cc1 (stereo unspecified)	29.9µM*	-13.1%	13.8%	1.1%	-25.0%[11.4 µM]	-16.2
COc1cccc2c1C(CCCC(=O)O)CCC2 (stereo unspecified)	-2.6%	.	12.3%[57 µM]	.	-5.5%	-1.3
Cc1cccc(C(CC(=O)O)n2cccc2)c1 (stereo unspecified)	0.0%	-32.8%	40.0%	-2.7%	-20.4%	1.0
O=C(Cc1cc(=O)oc2cc(O)ccc12)NC(Cc1ccc(Cl)cc1)C(=O)O (stereo unspecified)	29.9µM*	2.9%	9.3%	28.2µM*	?	-24.7
CCOc1cc(CNc2ccc(N3CCN(C(C)=O)CC3)cc2)cc(Br)c1OC	6.7%	31.6µM*	?	1.0%	35.5µM*	-4.6
COc1ccc(N2CC(C(=O)Nc3nnc(SCC(=O)NCc4ccco4)s3)CC2=O)cc1 (stereo unspecified)	?	50.1µM*	-4.6%	-29.9%	?	?
SMILES	PLK1 PBD block	BAZ2B inh	HP1b binding inh	GCN5L2 inh	JMJD2A Tudor inh	PI5P4Ka inh
CCn1c2ccccc2c2cc(CN3CCN(Cc4ccc(OC)c(OC)c4)CC3)ccc21	.	44.7µM*	?	0.4%	4.47µM*	.
O=C(c1ccc(Br)cc1)N1CCN(Cc2ccccc2)CC1	-3.6%	4.5%	29.2%	-9.1%	-12.9%	7.1
O=C(Nc1ccc(Nc2ccncc2)cc1)c1ccc(Nc2ccnc3ccc([N+](=O)[O-])cc23)cc1[N+](=O)[O-]	-5.6%	-17.8%	-37.2%	2.9%	?	-53.8*
O=C(Nc1ccccc1C(F)(F)F)N1CCOc2ccc(Cl)cc21	.	-16.3%	6.1%	-12.9%	-27.0%	.
O=C(CSc1nnc(CNc2cccc(C(F)(F)F)c2)n1Cc1ccco1)NCc1ccco1	29.9µM*	0.6%	-11.4%	0.9%	-14.5%[11.4 µM]	-15.6
Cc1ccc(/C=N/NC(=O)Cn2nc(C)c([N+](=O)[O-])c2C)o1	-4.2%	-17.7%	31.4%	-5.6%	-21.5%	9.1
CC(=O)N(C)c1ccc(N=Cc2cc3c(cc2[N+](=O)[O-])OCO3)cc1	-17.6%	.	-7.9%	.	-21.4%	0.0
O=C(Nc1ccc(N2CCOCC2)c2nonc12)C1CCCC1	18.9µM*	?	?	-11.9%	-16.0%[11.4 µM]	-27.7
O=c1oc2c3c4c(cc2s1)CCCN4CCC3	26.7µM*	56.2µM*	?	-10.8%	17.8µM*	.
COc1ccccc1CNC(=O)COc1ccccc1OC	-7.8%	1.3%	25.3%	-0.1%	5.4%	-3.0
CC(=O)N1CCCc2cc(S(=O)(=O)N3CCCC(C(=O)N4CCN(c5cc(C)ccc5C)CC4)C3)ccc21 (stereo unspecified)	3.2%	-30.6%[57.1 µM]	19.4%	-9.6%	3.98µM*	4.9
Cc1c(Cl)cccc1NC(=O)C1CCN(c2ncnc3c2nc2n3CCCCC2)CC1	.	-3.5%	23.5%	-7.4%	-10.6%	.
CC1=Nc2ccccc2/C1=C\c1sc(Nc2ccc(C)cc2)nc1O	6.3%	?	5.6%	-2.5%	-21.5%	-66.1*
Cc1ccc(C(C)C)c(OCC(=O)Nc2ccc(C(=O)OC3CCCCC3)cc2)c1	.	18.9%	82.4%	-5.8%	14.7%	.
CCOC(=O)C1CCCN(C(=S)Nc2ccc(Nc3ccccc3)cc2)C1 (stereo unspecified)	21.2µM*	35.5µM*	?	-16.1%	56.2µM*	-9.4
COc1ccc(CN2C(=O)CN(S(C)(=O)=O)CC2(C)C(=O)Nc2ccc3c(c2)OCCO3)cc1OC (stereo unspecified)	-12.8%	.	.	.	.	2.7
CCCCN(C)C(=O)CN1C(=O)CCn2nc(-c3cn(C)c4ccccc34)cc21	.	-34.1%	2.1%[57 µM]	-2.5%	-17.9%	.
O=C(O)c1cccc(N2C(=O)c3cccnc3C2=O)c1	-7.3%	0.8%	6.1%	.	3.2%	-10.5
C#CCOCCOCCOCCNc1nc(N2CCN(C(=O)CCCCCCCCCCNC(=O)[C@H]([C@@H](C)CC)n3cc(CCCCN=C(N)N)nn3)CC2)nc(N2CCN(C(=O)CCCCCCCCCCNC(=O)[C@H](CCCN=C(N)N)n3cc(C[C@@H](C)CC)nn3)CC2)n1	.	50.1µM*	.	-13.9%	.	.
Cc1ccc(NC(=O)Cn2c(O)c(N=NS(=O)(=O)c3ccc(C)cc3)c3ccccc32)cc1	26.7µM*	-38.6%	-0.8%	1.3%	25.1µM*	?
COc1ccc2ccc3c(c2c1)N=CC1(O3)N(C)c2ccccc2C1(C)C (stereo unspecified)	-23.9%	-10.1%	?	-29.4%	44.7µM*	.
CN(C)c1cncc(C(=O)O)c1	1.8%	20.7%	29.8%	-0.1%	-5.2%	-1.2

Compound activity as filed in PubChem BioAssay.
